# The full ranking holds about 1,700 compounds; the median of “fraction of GFP-LC3-positive cells (≥5 vesicles/cell)” is about 0.43, and the highest 2% start at about 0.81. The entries come from a sample that favours the highest values as a whole.
# System: CbCln3 Δex7/8/Δex7/8 GFP-LC3 cerebellar neuronal cells
# Assay: fraction of GFP-LC3-positive cells (≥5 vesicles/cell); higher = more autophagosome accumulation
# In short: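 Compound (~50 nL in DMSO) was pin-transferred in duplicate onto wild-type or mutant CbCln3 cerebellar cells stably expressing GFP-LC3, seeded at 2 × 10^3/well in 384-well plates, for 24 h at 33 °C. After fixation in 3.2% PFA, three fields per well were imaged at 10×. The value reported is the duplicate average of the fraction of cells meeting a vesicle-count threshold, with CellProfiler counting GFP-LC3 vesicles per cell and out-of-focus images excluded. Cells met the threshold at 5 or more vesicles.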
row,SMILES,fraction of GFP-LC3-positive cells
1,C[N+]1(CCCCC[N+]2(C)CCCC2)CCCC1.O=C([O-])[C@H](O)[C@@H](O)C(=O)O.O=C([O-])[C@H](O)[C@@H](O)C(=O)O [Pentolinium bitartrate],0.493
2,COC(=O)C1=C(C)NC(C)=C(C(=O)OCCN(C)Cc2ccccc2)C1c1cccc([N+](=O)[O-])c1 (stereo not given) [Nicardipine],0.146
3,Nc1nc(S)c2ncn([C@@H]3O[C@H](CO)[C@@H](O)[C@H]3O)c2n1 [Thioguanosine],0.576
4,Nc1ncn(C2O[C@H](CO)[C@@H](O)[C@H]2O)c(=O)n1 (stereo not given in full) [Azacytidine-5],0.861
5,Nc1ncnc2c1ncn2C1O[C@H](CO)[C@@H](O)[C@@H]1O (stereo not given in full) [Vidarabine],0.406
6,Nc1ccc(S(=O)(=O)Nc2ncccn2)cc1 [Sulfadiazine],0.438
7,C=C1CC[C@H](O)C/C1=C/C=C1\CCC[C@]2(C)[C@@H]([C@H](C)CCCC(C)C)CC[C@@H]12 [Cholecalciferol],0.281
8,Oc1cc(O)c2c(c1)O[C@H](c1ccc(O)c(O)c1)[C@@H](O)C2 [Epicatechin-(-)],0.438
9,NS(=O)(=O)c1cc2c(cc1C(F)(F)F)NCNS2(=O)=O [Hydroflumethiazide],0.451
10,C[C@@H](O)CCC[C@H](O)/C=C/[C@@H]1[C@@H](C/C=C\CCCC(=O)O)[C@@H](O)C[C@H]1O [19(R)-Hydroxy-prostaglandin F2a],0.532
11,O=C(NCCNCC(O)COc1ccc(O)cc1)N1CCOCC1.O=C(NCCNCC(O)COc1ccc(O)cc1)N1CCOCC1.O=C(O)/C=C/C(=O)O (stereo not given) [Xamoterol hemifumarate],0.32
12,COc1cc([C@@H]2c3cc4c(cc3[C@@H](OC3OC5COC(C)OC5C(O)C3O)[C@H]3COC(=O)[C@H]23)OCO4)cc(OC)c1O (stereo not given in full) [etoposide],0.664
13,Cc1cccc(C)c1NC(=O)C(C)N.Cl (stereo not given) [Tocainide hydrochloride],0.504
14,Cl.c1ccc(CC2=NCCN2)cc1 [Tolazoline hydrochloride],0.508
15,C=CC(=O)c1ccc2ccccc2c1,0.499
16,NC[C@H]1CC[C@H](C(=O)O)CC1 [Tranexamic acid],0.53
17,CC(=O)OC(C)C[N+](C)(C)C.[Cl-] (stereo not given) [Methacholine chloride],0.309
18,CCCc1cc(=O)[nH]c(=S)[nH]1 [Propylthiouracil],0.375

row,SMILES,fraction of GFP-LC3-positive cells
1,COC(=O)/C=C/c1cc(O)ccc1O,0.924
2,O=C(O)/C=C/c1ccc(O)c(O)c1 [Caffeic acid],0.359
3,COc1ccc(C(=O)c2ccccc2)c(O)c1 [Oxybenzone],0.465
4,CCC[C@@H]1C[C@@H](C(=O)N[C@@H](C2O[C@H](SC)[C@H](O)[C@@H](O)[C@H]2O)[C@H](C)Cl)N(C)C1.Cl (stereo not given in full) [Clindamycin hydrochloride],0.462
5,O=C1Nc2ccc([N+](=O)[O-])cc2C1=O [5-Nitroisatin],0.469
6,CCCCNc1cc(C(=O)O)cc(S(N)(=O)=O)c1Oc1ccccc1 [bumetanide],0.319
7,CCCCN(CCCC)CCC(O)c1cc2c(Cl)cc(Cl)cc2c2cc(C(F)(F)F)ccc12.Cl (stereo not given) [Halofantrine hydrochloride],0.319
8,CCCCC[C@H](O)/C=C/C=C\C=C\C=C\[C@@H](O)[C@@H](O)CCCC(=O)O [Lipoxin A4],0.498
9,"OCC(O)CN1CCN(c2ccccc2)CC1 (racemic) [Dropropizine (R,S)]",0.442
10,Cl.OC(CCN1CCCCC1)(c1ccccc1)C1C[C@@H]2C=C[C@H]1C2 (stereo not given in full) [Biperiden hydrochloride],0.447
11,CC[N+](CC)(CC(=O)Nc1c(C)cccc1C)Cc1ccccc1.O=C([O-])c1ccccc1 [Denatonium benzoate],0.424
12,"Nc1ncnc2c1ncn2[C@@H]1O[C@@H]2COP(=O)(O)OC2C1O (single isomer, unassigned; (-)) [(-)-Adenosine 3',5'-cyclic monophosphate]",0.271
13,COCCOC(=O)C1=C(C)NC(C)=C(C(=O)OC(C)C)C1c1cccc([N+](=O)[O-])c1 (stereo not given) [Nimodipine],0.35
14,Cl.N=C(N)NC(=O)c1nc(Cl)c(N)nc1N.O.O [Amiloride hydrochloride dihydrate],0.398
15,CC(=O)O[C@H]1C(=O)[C@@]2(C)C([C@H](OC(=O)c3ccccc3)[C@]3(O)C[C@H](OC(=O)[C@H](O)[C@@H](NC(=O)c4ccccc4)c4ccccc4)C(C)=C1C3(C)C)[C@]1(OC(C)=O)CO[C@@H]1C[C@@H]2O (stereo not given in full) [taxol =paclitaxel],0.89
16,CC(=O)O[C@H]1C(=O)[C@@]2(C)[C@H]([C@H](OC(=O)c3ccccc3)[C@]3(O)C[C@H](OC(=O)[C@H](O)[C@@H](NC(=O)c4ccccc4)c4ccccc4)C(C)=C1C3(C)C)[C@]1(OC(C)=O)CO[C@@H]1C[C@@H]2O [Paclitaxel],0.843
17,COc1c(C=O)c(O)cc2c1C(=O)c1ccccc1C2=O [damnacanthal],0.173

# From the supplement of paper PMC6953052
